# Measured values from publication PMC7862700, “An all-to-all approach to the identification of sequence-specific readers for epigenetic DNA modifications on cytosine”.
# Legend:
# Experiment in all cases: DAPPL (digital affinity profiling via proximity ligation, sequencing); 10 mM Tris-HCl pH 7.5, 50 mM NaCl, 1 mM DTT, 4% glycerol, room temperature, 30 min; GST-TFs on glutathione beads, 16-mer random dsDNA library, 0.1% formaldehyde crosslink after washing; high values mean tight binding
# [1] = molecular target: T1, FLI1 (Homo sapiens, UniProt Q01543 1-452); conditions: protein: recombinant; tags: N-terminal GST; dsDNA, one strand shown
# T1 sequence: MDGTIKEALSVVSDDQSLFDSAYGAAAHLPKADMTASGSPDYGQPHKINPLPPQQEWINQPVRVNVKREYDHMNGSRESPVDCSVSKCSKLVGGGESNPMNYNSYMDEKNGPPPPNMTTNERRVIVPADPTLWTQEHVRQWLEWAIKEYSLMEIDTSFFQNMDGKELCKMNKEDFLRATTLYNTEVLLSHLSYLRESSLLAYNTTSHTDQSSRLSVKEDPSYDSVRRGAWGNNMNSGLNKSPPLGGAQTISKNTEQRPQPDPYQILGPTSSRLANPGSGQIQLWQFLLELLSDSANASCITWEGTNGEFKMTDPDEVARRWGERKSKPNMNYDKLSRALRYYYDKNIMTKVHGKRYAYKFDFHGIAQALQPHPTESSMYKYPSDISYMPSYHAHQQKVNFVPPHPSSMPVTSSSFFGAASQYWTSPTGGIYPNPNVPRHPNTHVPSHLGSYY
# Procedure, shortened: (§1)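 Pools of DNA-barcoded human transcription factors, expressed in yeast as GST fusions on glutathione beads and combined with a tag-only sample, were incubated with 200 nmole of a 16-mer random double-stranded DNA library. Incubation took 30 min at room temperature in Tris/NaCl/DTT/glycerol buffer and was followed by washing, 0.1% formaldehyde crosslinking, proximity ligation (BsaI/T4 ligase, 1 h, 37 °C), PCR amplification and sequencing on an Illumina NextSeq500. Binding signal is the ratio of a hexamer's read frequency for a factor to its frequency for the tag-only sample.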
# [2] = molecular target: T2, ELK1 (Homo sapiens, UniProt P19419 1-428); conditions: protein: recombinant; tags: N-terminal GST; dsDNA, one strand shown
# T2 sequence: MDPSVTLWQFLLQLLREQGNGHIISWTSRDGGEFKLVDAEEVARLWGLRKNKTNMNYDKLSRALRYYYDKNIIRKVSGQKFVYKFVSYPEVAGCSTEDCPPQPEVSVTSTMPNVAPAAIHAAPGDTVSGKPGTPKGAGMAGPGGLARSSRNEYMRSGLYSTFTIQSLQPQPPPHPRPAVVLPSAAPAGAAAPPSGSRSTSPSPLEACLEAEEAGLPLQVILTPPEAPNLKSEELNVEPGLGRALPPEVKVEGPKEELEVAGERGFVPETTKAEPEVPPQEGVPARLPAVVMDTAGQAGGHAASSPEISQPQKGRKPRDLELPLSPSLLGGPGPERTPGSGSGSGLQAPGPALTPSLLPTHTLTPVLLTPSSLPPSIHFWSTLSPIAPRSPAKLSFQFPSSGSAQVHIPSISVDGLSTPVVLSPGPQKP
# Procedure, shortened: as §1
# [3] = molecular target: T3, GABPA (Homo sapiens, UniProt Q06546 1-454); conditions: protein: recombinant; tags: N-terminal GST; dsDNA, one strand shown
# T3 sequence: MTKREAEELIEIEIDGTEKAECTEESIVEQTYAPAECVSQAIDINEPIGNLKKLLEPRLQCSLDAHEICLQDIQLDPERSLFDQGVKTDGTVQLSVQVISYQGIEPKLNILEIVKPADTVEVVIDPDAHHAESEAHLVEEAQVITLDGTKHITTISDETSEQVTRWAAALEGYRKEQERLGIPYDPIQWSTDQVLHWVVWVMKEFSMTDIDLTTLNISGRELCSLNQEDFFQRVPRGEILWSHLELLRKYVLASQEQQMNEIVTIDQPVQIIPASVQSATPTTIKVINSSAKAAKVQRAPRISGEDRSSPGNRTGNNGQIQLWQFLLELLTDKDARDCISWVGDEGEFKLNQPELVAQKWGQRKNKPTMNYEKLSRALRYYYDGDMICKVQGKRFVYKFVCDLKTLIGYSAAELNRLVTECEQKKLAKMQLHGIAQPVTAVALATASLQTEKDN
# Procedure, shortened: as §1
# [4] = molecular target: T4, ERG (Homo sapiens, UniProt P11308 1-479); conditions: protein: recombinant; tags: N-terminal GST; dsDNA, one strand shown
# T4 sequence: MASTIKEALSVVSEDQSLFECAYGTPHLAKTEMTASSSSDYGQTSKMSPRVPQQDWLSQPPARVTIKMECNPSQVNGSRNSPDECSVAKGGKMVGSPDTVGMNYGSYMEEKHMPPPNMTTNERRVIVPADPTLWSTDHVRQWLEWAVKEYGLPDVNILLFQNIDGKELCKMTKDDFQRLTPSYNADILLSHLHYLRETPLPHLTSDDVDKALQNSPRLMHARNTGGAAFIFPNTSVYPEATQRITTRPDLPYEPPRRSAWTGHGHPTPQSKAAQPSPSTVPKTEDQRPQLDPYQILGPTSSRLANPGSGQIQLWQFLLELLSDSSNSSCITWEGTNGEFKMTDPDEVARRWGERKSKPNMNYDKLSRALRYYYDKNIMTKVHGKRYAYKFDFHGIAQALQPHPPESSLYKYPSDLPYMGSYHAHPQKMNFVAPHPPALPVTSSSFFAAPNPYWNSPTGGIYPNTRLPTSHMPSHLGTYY
# Procedure, shortened: as §1
# [5] = molecular target: ELF1 (Homo sapiens, UniProt P32519 1-619); conditions: protein: recombinant; tags: N-terminal GST; dsDNA, one strand shown
# Procedure, shortened: as §1
# [6] = molecular target: T5, EHF (Homo sapiens, UniProt Q9NZC4 1-300); conditions: protein: recombinant; tags: N-terminal GST; dsDNA, one strand shown
# T5 sequence: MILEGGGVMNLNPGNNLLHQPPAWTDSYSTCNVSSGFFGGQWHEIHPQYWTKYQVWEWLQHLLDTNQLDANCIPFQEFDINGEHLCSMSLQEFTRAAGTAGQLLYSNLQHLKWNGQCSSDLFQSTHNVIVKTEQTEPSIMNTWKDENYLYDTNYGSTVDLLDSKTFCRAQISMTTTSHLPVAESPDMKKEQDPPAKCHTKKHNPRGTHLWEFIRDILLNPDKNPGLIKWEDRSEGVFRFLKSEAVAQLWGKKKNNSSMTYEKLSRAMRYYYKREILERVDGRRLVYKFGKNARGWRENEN
# Procedure, shortened: as §1
# [7] = molecular target: SPI1 (Homo sapiens, UniProt P17947 1-270); conditions: protein: recombinant; tags: N-terminal GST; dsDNA, one strand shown
# Procedure, shortened: as §1
# [8] = molecular target: SPIB (Homo sapiens, UniProt Q01892 1-262); conditions: protein: recombinant; tags: N-terminal GST; dsDNA, one strand shown
# Procedure, shortened: as §1
# [9] = molecular target: T6, ELK3 (Homo sapiens, UniProt P41970 1-407); conditions: protein: recombinant; tags: N-terminal GST; dsDNA, one strand shown
# T6 sequence: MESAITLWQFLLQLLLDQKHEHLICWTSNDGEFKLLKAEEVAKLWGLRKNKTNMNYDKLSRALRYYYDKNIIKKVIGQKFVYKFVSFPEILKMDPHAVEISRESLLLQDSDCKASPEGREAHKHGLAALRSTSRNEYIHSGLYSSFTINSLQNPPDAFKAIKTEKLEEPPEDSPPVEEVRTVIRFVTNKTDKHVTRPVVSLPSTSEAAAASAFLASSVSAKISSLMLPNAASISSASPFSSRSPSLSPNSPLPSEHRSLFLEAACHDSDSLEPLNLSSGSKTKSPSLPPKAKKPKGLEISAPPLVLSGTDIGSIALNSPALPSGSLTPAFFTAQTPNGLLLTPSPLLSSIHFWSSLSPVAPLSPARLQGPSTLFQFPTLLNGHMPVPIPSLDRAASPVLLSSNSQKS
# Procedure, shortened: as §1
# [10] = molecular target: T7, FEV (Homo sapiens, UniProt Q99581 1-238); conditions: protein: recombinant; tags: N-terminal GST; dsDNA, one strand shown
# T7 sequence: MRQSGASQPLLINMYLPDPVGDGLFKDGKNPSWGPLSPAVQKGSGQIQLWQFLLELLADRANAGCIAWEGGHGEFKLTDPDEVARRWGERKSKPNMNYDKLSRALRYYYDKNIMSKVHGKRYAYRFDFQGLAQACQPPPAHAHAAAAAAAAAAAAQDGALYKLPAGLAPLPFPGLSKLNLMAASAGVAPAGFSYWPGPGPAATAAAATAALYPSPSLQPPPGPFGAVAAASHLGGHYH
# Procedure, shortened: as §1
# [11] = molecular target: ETV5 (Homo sapiens, UniProt P41161 1-510); conditions: protein: recombinant; tags: N-terminal GST; dsDNA, one strand shown
# Procedure, shortened: as §1
# [12] = molecular target: HSF1 (Homo sapiens, UniProt Q00613 1-529); conditions: protein: recombinant; tags: N-terminal GST; chain copies: 3; dsDNA, one strand shown
# Procedure, shortened: as §1
# [13] = molecular target: T8, SPIC (Homo sapiens, UniProt Q8N5J4 1-248); conditions: protein: recombinant; tags: N-terminal GST; dsDNA, one strand shown
# T8 sequence: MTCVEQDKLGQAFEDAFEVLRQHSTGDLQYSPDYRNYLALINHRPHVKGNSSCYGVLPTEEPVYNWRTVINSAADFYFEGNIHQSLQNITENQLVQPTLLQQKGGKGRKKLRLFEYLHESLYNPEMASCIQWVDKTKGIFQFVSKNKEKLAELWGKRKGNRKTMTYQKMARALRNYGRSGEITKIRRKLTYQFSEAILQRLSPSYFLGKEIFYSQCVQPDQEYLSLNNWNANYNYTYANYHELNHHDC
# Procedure, shortened: as §1
# [14] = molecular target: ELF4 (Homo sapiens, UniProt Q99607 1-663); conditions: protein: recombinant; tags: N-terminal GST; dsDNA, one strand shown
# Procedure, shortened: as §1
# [15] = molecular target: T9, ELK4 (Homo sapiens, UniProt P28324-2 1-405); conditions: protein: recombinant; tags: N-terminal GST; dsDNA, one strand shown
# T9 sequence: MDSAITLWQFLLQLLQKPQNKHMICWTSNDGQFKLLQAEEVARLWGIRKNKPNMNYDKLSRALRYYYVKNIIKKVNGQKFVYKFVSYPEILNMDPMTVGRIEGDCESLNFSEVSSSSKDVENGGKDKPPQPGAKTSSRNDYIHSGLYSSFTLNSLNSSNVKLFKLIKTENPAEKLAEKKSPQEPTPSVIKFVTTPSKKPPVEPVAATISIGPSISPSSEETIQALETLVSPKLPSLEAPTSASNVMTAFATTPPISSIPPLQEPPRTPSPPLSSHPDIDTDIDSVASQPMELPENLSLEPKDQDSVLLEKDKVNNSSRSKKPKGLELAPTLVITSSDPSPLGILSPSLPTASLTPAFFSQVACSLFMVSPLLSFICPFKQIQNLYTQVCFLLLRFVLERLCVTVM
# Procedure, shortened: as §1
# [16] = molecular target: T10, ETV2 (Homo sapiens, UniProt O00321 1-342); conditions: protein: recombinant; tags: N-terminal GST; dsDNA, one strand shown
# T10 sequence: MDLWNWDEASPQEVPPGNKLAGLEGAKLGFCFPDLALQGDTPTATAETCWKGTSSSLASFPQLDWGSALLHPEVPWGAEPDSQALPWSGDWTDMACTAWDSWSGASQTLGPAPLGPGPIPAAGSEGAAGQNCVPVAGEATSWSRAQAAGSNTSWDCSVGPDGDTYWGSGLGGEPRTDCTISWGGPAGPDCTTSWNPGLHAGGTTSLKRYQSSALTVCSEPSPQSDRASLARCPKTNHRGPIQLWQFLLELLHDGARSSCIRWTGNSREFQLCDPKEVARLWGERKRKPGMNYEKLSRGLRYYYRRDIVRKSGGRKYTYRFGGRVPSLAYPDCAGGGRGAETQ
# Procedure, shortened: as §1
# [17] = molecular target: T11, ELF3 (Homo sapiens, UniProt P78545 1-371); conditions: protein: recombinant; tags: N-terminal GST; dsDNA, one strand shown
# T11 sequence: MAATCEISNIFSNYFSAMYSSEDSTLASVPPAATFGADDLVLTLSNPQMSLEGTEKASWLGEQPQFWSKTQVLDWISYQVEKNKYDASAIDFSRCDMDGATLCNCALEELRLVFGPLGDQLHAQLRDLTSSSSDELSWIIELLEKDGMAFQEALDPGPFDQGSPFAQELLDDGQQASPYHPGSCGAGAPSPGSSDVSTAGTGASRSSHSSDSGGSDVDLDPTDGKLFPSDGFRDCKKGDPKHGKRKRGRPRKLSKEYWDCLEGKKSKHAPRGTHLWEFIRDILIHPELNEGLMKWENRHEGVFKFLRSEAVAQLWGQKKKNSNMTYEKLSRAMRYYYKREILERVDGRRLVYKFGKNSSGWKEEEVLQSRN
# Procedure, shortened: as §1
# [18] = molecular target: CRX (Homo sapiens, UniProt O43186 1-299); conditions: protein: recombinant; tags: N-terminal GST; dsDNA, one strand shown
# Procedure, shortened: as §1
# [19] = molecular target: ETV1 (Homo sapiens, UniProt P50549 1-477); conditions: protein: recombinant; tags: N-terminal GST; dsDNA, one strand shown
# Procedure, shortened: as §1
# Sequence of CRX (O43186 whole entry): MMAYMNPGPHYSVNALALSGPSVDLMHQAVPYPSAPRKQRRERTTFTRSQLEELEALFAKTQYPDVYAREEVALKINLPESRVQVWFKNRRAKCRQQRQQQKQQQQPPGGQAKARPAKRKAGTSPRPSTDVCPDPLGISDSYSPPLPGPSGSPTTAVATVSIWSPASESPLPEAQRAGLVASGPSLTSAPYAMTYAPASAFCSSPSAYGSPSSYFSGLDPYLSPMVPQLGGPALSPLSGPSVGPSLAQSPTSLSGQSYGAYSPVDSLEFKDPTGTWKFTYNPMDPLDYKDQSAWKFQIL
# Sequence of ELF1 (P32519 whole entry): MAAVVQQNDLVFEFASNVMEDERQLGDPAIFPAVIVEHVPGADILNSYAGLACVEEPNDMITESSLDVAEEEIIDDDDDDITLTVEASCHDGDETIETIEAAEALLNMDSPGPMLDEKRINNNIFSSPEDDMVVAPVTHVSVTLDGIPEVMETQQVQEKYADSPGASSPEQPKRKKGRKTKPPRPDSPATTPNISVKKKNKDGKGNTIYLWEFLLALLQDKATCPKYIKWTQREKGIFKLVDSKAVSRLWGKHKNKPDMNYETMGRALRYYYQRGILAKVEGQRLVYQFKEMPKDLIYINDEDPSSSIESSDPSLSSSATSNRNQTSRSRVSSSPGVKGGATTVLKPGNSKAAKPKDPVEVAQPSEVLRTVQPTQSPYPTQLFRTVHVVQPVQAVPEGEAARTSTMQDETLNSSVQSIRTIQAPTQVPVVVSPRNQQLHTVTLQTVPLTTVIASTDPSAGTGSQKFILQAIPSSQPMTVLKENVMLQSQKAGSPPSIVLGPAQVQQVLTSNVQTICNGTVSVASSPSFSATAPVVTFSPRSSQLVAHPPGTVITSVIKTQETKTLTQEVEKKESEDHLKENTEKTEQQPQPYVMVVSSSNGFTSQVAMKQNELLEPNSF
# Sequence of ETV1 (P50549 whole entry): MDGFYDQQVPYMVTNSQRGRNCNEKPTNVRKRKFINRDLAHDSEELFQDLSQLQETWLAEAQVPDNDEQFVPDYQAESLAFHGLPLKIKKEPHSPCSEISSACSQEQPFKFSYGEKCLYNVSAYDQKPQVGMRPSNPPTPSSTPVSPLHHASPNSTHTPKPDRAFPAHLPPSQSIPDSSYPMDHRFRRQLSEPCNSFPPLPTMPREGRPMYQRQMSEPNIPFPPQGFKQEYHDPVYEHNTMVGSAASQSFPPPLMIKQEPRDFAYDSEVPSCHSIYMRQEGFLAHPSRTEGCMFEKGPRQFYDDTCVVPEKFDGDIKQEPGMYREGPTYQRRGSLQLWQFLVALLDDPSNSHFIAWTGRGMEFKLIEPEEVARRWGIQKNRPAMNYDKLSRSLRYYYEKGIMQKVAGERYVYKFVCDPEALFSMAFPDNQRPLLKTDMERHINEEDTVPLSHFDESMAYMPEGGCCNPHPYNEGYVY
# Sequence of ETV5 (P41161 whole entry): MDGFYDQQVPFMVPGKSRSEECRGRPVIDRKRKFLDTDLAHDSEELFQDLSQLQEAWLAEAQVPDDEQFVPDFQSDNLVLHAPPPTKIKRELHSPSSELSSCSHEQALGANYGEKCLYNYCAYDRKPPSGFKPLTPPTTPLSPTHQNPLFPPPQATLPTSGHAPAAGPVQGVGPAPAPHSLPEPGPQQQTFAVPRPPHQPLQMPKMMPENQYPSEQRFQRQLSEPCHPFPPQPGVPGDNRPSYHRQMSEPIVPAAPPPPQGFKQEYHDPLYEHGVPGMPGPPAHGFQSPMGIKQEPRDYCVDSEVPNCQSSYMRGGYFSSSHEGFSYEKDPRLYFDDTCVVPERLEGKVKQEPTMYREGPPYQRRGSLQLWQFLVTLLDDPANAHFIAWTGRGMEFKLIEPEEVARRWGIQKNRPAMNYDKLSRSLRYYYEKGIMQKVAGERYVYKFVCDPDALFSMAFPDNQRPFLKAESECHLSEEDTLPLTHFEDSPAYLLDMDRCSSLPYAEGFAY
# Sequence of SPIB (Q01892 whole entry): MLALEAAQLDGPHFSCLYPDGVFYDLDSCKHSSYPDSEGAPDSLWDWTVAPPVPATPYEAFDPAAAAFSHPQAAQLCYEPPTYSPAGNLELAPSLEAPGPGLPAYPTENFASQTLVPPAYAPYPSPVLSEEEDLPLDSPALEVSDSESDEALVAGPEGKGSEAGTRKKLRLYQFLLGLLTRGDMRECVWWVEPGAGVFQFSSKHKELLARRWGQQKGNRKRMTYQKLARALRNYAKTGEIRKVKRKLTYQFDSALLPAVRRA
# Sequence of ELF4 (Q99607 whole entry): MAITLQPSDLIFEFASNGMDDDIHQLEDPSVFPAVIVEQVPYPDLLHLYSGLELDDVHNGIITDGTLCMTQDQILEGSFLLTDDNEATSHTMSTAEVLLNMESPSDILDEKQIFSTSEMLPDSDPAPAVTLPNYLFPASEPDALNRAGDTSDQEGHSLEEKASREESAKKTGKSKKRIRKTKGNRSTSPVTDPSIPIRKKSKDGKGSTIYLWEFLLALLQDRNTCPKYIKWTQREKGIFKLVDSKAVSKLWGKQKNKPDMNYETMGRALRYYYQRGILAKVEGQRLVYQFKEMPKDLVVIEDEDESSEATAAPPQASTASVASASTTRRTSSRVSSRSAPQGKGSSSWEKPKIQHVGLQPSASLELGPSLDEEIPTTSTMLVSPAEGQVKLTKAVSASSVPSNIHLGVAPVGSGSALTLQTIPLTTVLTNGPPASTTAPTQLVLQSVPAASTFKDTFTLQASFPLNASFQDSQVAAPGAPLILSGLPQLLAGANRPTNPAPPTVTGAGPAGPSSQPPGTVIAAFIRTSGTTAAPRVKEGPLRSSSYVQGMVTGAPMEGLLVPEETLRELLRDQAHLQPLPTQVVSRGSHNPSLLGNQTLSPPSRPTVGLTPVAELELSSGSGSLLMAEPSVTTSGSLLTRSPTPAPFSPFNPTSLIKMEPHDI
# Sequence of HSF1 (Q00613 whole entry): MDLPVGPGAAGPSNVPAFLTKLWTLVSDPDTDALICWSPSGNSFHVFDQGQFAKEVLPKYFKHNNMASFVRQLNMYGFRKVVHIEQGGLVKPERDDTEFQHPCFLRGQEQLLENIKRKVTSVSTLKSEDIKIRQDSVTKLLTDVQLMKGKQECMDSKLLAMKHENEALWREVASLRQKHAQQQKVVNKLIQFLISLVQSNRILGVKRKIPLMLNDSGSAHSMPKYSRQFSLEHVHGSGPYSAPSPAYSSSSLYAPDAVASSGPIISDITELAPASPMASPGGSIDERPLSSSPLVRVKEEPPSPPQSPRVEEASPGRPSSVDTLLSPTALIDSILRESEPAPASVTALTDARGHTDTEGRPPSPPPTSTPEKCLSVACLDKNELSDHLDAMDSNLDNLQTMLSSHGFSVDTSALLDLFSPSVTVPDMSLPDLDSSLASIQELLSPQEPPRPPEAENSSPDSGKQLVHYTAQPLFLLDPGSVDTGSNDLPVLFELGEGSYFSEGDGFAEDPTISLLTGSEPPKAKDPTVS
sequence,measurement,setting,value
TCTAAG,binding signal,[1],"1.22 fold enrichment (6-mer frequency, TF over GST control)"
same,binding signal,[2],"1.19 fold enrichment (6-mer frequency, TF over GST control)"
same,binding signal,[3],"1.3 fold enrichment (6-mer frequency, TF over GST control)"
same,binding signal,[4],"1.2 fold enrichment (6-mer frequency, TF over GST control)"
same,binding signal,[5],"1.29 fold enrichment (6-mer frequency, TF over GST control)"
same,binding signal,[6],"1.28 fold enrichment (6-mer frequency, TF over GST control)"
same,binding signal,[7],"1.17 fold enrichment (6-mer frequency, TF over GST control)"
same,binding signal,[8],"1.28 fold enrichment (6-mer frequency, TF over GST control)"
same,binding signal,[9],"1.22 fold enrichment (6-mer frequency, TF over GST control)"
same,binding signal,[10],"1.13 fold enrichment (6-mer frequency, TF over GST control)"
same,binding signal,[11],"1.3 fold enrichment (6-mer frequency, TF over GST control)"
same,binding signal,[12],"1.49 fold enrichment (6-mer frequency, TF over GST control)"
same,binding signal,[13],"1.21 fold enrichment (6-mer frequency, TF over GST control)"
same,binding signal,[14],"1.25 fold enrichment (6-mer frequency, TF over GST control)"
same,binding signal,[15],"1.2 fold enrichment (6-mer frequency, TF over GST control)"
same,binding signal,[16],"1.29 fold enrichment (6-mer frequency, TF over GST control)"
same,binding signal,[17],"1.27 fold enrichment (6-mer frequency, TF over GST control)"
same,binding signal,[18],"1.86 fold enrichment (6-mer frequency, TF over GST control)"
same,binding signal,[19],"1.25 fold enrichment (6-mer frequency, TF over GST control)"
